Results from PubChem BioAssay (NCI).
Compounds without any hit were thinned out: in the full panel of roughly 83,000, 20% have a hit.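 Single-dose data. Exposure time 48 hours. Values below 10 considered active.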 The source made the active and inactive calls.

How the values were obtained:
Assay in all cases: NCI-60 one-dose screen, 48 h (100 = growth as untreated, 0 = no growth, -100 = all killed)
Settings in all cases: 10 µM unless noted
DU-145 prostate = tested on: DU-145 prostate
K-562 leukemia = tested on: K-562 leukemia
MALME-3M melanoma = tested on: MALME-3M melanoma
MDA-MB-231 breast = tested on: MDA-MB-231 breast
RXF 393 renal = tested on: RXF 393 renal
SF-268 CNS = tested on: SF-268 CNS
SF-295 CNS = tested on: SF-295 CNS
SF-539 CNS = tested on: SF-539 CNS
UACC-257 melanoma = tested on: UACC-257 melanoma
M14 melanoma = tested on: M14 melanoma
HCT-15 colon = tested on: HCT-15 colon
HT29 colon = tested on: HT29 colon
SNB-75 CNS = tested on: SNB-75 CNS
SNB-19 CNS = tested on: SNB-19 CNS
U251 CNS = tested on: U251 CNS
PC-3 prostate = tested on: PC-3 prostate
SK-MEL-5 melanoma = tested on: SK-MEL-5 melanoma
UACC-62 melanoma = tested on: UACC-62 melanoma
LOX IMVI melanoma = tested on: LOX IMVI melanoma
SK-MEL-28 melanoma = tested on: SK-MEL-28 melanoma

Measured: growth

N#Cc1c2c(c(N)[nH]c1=O)C(=O)NC2(O)c1ccccc1 (stereo not given)
inactive: DU-145 prostate 105% | K-562 leukemia 98.7% | MALME-3M melanoma 87.1% | MDA-MB-231 breast 112% | RXF 393 renal 103% | SF-268 CNS 105% | SF-295 CNS 100% | SF-539 CNS 104% | UACC-257 melanoma 96.7% | M14 melanoma 100% | HCT-15 colon 106% | HT29 colon 97% | SNB-75 CNS 106% | SNB-19 CNS 114% | U251 CNS 101% | PC-3 prostate 102% | SK-MEL-5 melanoma 98.6% | UACC-62 melanoma 107% | LOX IMVI melanoma 98.5% | SK-MEL-28 melanoma 114%

O=C(COc1ccc(Cl)cc1Cl)N1N=C(c2ccc(Cl)cc2Cl)CC1(O)c1cc(F)c(Cl)cc1Cl (stereo not given)
inactive: DU-145 prostate 123% | K-562 leukemia 64.4% | MALME-3M melanoma 129% | MDA-MB-231 breast 136% | RXF 393 renal 134% | SF-268 CNS 103% | SF-295 CNS 117% | SF-539 CNS 112% | UACC-257 melanoma 99% | M14 melanoma 94.1% | HCT-15 colon 158% | HT29 colon 116% | SNB-75 CNS 108% | SNB-19 CNS 88% | U251 CNS 131% | PC-3 prostate 102% | SK-MEL-5 melanoma 80.8% | UACC-62 melanoma 156% | LOX IMVI melanoma 128% | SK-MEL-28 melanoma 141%

COc1cc(C(=O)NNC(=O)c2ccccc2O)cc(OC)c1OC
inactive: DU-145 prostate 104% | K-562 leukemia 95.7% | MALME-3M melanoma 103% | MDA-MB-231 breast 87.5% | RXF 393 renal 99% | SF-268 CNS 98.1% | SF-295 CNS 98.2% | SF-539 CNS 98.5% | UACC-257 melanoma 72.4% | M14 melanoma 109% | HCT-15 colon 105% | HT29 colon 80.6% | SNB-75 CNS 79.2% | SNB-19 CNS 93.3% | U251 CNS 91.6% | PC-3 prostate 70.9% | SK-MEL-5 melanoma 86.9% | UACC-62 melanoma 81.3% | LOX IMVI melanoma 102% | SK-MEL-28 melanoma 109%

O=[N+]([O-])c1ccccc1NC1c2ccccc2Oc2ccccc21
inactive: DU-145 prostate 58.3% | K-562 leukemia 11.2% | MALME-3M melanoma 48.4% | MDA-MB-231 breast 71.7% | RXF 393 renal 81.1% | SF-268 CNS 41.2% | SF-295 CNS 23.6% | SF-539 CNS 58.2% | UACC-257 melanoma 74.2% | M14 melanoma 36.6% | HCT-15 colon 37% | HT29 colon 11% | SNB-75 CNS 69.5% | SNB-19 CNS 68.7% | U251 CNS 40.9% | PC-3 prostate 56.1% | SK-MEL-5 melanoma 46% | UACC-62 melanoma 48.7% | LOX IMVI melanoma 65.1% | SK-MEL-28 melanoma 69.3%

CCN(CC)CCNc1ccc([N+](=O)[O-])c2sc3cc(Cl)ccc3c(=O)c12
active: K-562 leukemia 1.93% | MALME-3M melanoma -9.6% | RXF 393 renal -39.3% | SNB-75 CNS 1.48% | SK-MEL-28 melanoma -47.5%
inactive: DU-145 prostate 50.2% | MDA-MB-231 breast 22.6% | SF-268 CNS 52.4% | SF-295 CNS 43.9% | SF-539 CNS 34.5% | UACC-257 melanoma 71.5% | M14 melanoma 79.4% | HCT-15 colon 48.5% | HT29 colon 34.7% | SNB-19 CNS 42.2% | U251 CNS 40.4% | PC-3 prostate 48.5% | SK-MEL-5 melanoma 61.7% | UACC-62 melanoma 30.9% | LOX IMVI melanoma 19.1%

CC(=O)Nc1ccc(OC(=O)c2ccccc2O)cc1
inactive: DU-145 prostate 110% | K-562 leukemia 88.1% | MALME-3M melanoma 105% | MDA-MB-231 breast 108% | RXF 393 renal 114% | SF-268 CNS 106% | SF-295 CNS 95.3% | SF-539 CNS 108% | UACC-257 melanoma 111% | M14 melanoma 109% | HCT-15 colon 107% | HT29 colon 113% | SNB-75 CNS 114% | SNB-19 CNS 100% | U251 CNS 99.3% | PC-3 prostate 94.8% | SK-MEL-5 melanoma 109% | UACC-62 melanoma 102% | LOX IMVI melanoma 99.7% | SK-MEL-28 melanoma 120%

CCOc1ccc(NC(=O)Nc2cc(C(C)C)ccc2C)cc1
inactive: DU-145 prostate 93.2% | K-562 leukemia 85% | MALME-3M melanoma 105% | MDA-MB-231 breast 16.7% | SF-268 CNS 69.2% | SF-295 CNS 104% | SF-539 CNS 90% | UACC-257 melanoma 66.4% | M14 melanoma 93.4% | HCT-15 colon 83.3% | HT29 colon 85% | SNB-75 CNS 19.5% | SNB-19 CNS 79.5% | U251 CNS 28.9% | PC-3 prostate 69.3% | SK-MEL-5 melanoma 124% | UACC-62 melanoma 80% | LOX IMVI melanoma 71.2% | SK-MEL-28 melanoma 68%
active: RXF 393 renal -31.8%

O[C@@H]1CCO[C@H](c2ccc3ccccc3c2)C1
inactive: DU-145 prostate 102% | K-562 leukemia 98.3% | MALME-3M melanoma 96.7% | MDA-MB-231 breast 104% | RXF 393 renal 97% | SF-268 CNS 96.2% | SF-295 CNS 102% | SF-539 CNS 98.9% | UACC-257 melanoma 98.5% | M14 melanoma 101% | HCT-15 colon 85.9% | HT29 colon 100% | SNB-75 CNS 97.2% | SNB-19 CNS 101% | U251 CNS 96.7% | PC-3 prostate 95.5% | SK-MEL-5 melanoma 102% | UACC-62 melanoma 100% | LOX IMVI melanoma 102% | SK-MEL-28 melanoma 111%
